GC-A act = GC-A (human) enzyme activation; HEK293 GC-A cells, cGMP TR-FRET, EC30 ANP; 0% at EC30 ANP, 100% saturating ANP; 370,000 compounds, 0.14% hits; activation, % at 10 µM; in the data active means activation above about 40%
ADAM10 inh = ADAM10 inhibition, QFRET primary screen; inhibition, % at 7 µM; O14672; 370,000 compounds, 0.62% hits; recombinant ADAM10, EDANS/DABCYL FRET peptide cleavage, 3 h; AID 720582;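 active means inhibition above a per-campaign cutoff equal to the mean of compounds falling between control-based bounds plus 3 SD, cut at about 20% in these data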
NPR2 activator = GC-B (human) receptor activation; HEK293-GC-B cells, CNP EC30, cGMP TR-FRET; 0% at EC30 CNP, 100% saturating CNP; activation, % at 10 µM; 370,000 compounds, 0.11% hits; AID 1920062;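 active means activation at 10 µM reaching about 35% in either raw or pattern-adjusted values, limit read from the data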
ADAM17 inh = inhibits human ADAM17; inhibition, % at 6.95 µM; P78536; 370,000 compounds, 0.83% hits; recombinant ADAM17, EDANS/DABCYL FRET peptide cleavage; AID 720648;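 active means inhibition above the mean of compounds lying between control limits plus 3 SD, set per campaign, cut at about 8.5% in these data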
KLK7 zymogen act = proKLK7 (human) activation, primary screen. purified proKLK7, EDANS-DABCYL substrate fluorescence; 100% is mature enzyme control, 0% vehicle. activation, % at 7 µM. 370,000 compounds, 0.9% hits;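 active means activation above the mean of all tested compounds plus 3 SD, computed per campaign excluding outliers beyond control limits, cut at about 13% in these data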
ADAM10 counter = counter-screen for ADAM17 exosite inhibitors: inhibitors of human ADAM10. shares compounds with ADAM17 inh. recombinant ADAM10, EDANS/DABCYL FRET peptide cleavage, 3 h. inhibition, % at 6.95 µM. 2,900 compounds, 47% hits. AID 743256;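 active means mean inhibition over the triplicate runs exceeds the activity threshold set in the earlier primary screen, cut at about 20% in these data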
ADAM17 confirm = human ADAM17 inhibition, confirmation | inhibition, % at 6.95 µM | shares compounds with ADAM17 inh | 2,900 compounds, 65% hits | AID 743257 | recombinant ADAM17, EDANS/DABCYL QFRET peptide cleavage;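 active means mean inhibition across replicates above the hit cutoff set in the primary screen, cut at about 8.5% in these data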
Large screens that a line does not name were inactive (follow-up assays come after a bar, where shown). Most compounds without a hit are left out; they make up all but 2.2% or so of the library.

COc1ccc(C(c2nnnn2-c2ccc(OC)cc2)N2CCC(n3c(=O)[nH]c4ccccc43)CC2)cc1 (centres undefined)	none
Oc1ccccc1Cl	none
COc1ccc(C(=O)Nc2cccc(S(=O)(=O)NCc3ccco3)c2)cc1	ADAM17 inh 8.7 | ADAM10 counter 22.6 | ADAM17 confirm 15.4
OC(CN1CCCCC1)c1c[nH]c2ccccc12 (centres undefined)	none
Cc1cc(O)c2c(c1)OC(C)(C)C1=C2CC(C)CC1 (centres undefined)	ADAM17 inh 12.1 | ADAM10 counter 30.4 | ADAM17 confirm 14.1
O=c1[nH]c2ccccc2n1C1CCN(C(c2cccs2)c2nnnn2Cc2ccccc2)CC1 (centres undefined)	ADAM17 inh 11.1 | ADAM10 counter 37.6 | ADAM17 confirm 18.5
COc1ccc(C(c2nnnn2Cc2ccccc2)N2CCC(n3c(=O)[nH]c4ccccc43)CC2)cc1 (centres undefined)	none
CC(C)=CCc1c(O)cc2c(c1O)C(=O)CC(c1ccc(O)cc1)O2 (centres undefined)	ADAM17 inh 9.3 | ADAM10 counter 37 | ADAM17 confirm 20
COC(=O)C1=C(c2ccc(F)cc2OCc2ccccc2)C[C@@H]2CC[C@H]1N2C(=O)NCc1ccc([N+](=O)[O-])cc1	ADAM17 inh 9.0 | ADAM10 counter 30.2 | ADAM17 confirm 19.5

High-throughput results: PubChem, several laboratories
